Results published in PubChem BioAssay AID1159580 (chemical genetic matrix, 2015).
Among all 5,500 compounds or so, about 2,000 (36%) were called active. Roughly 18% stayed inconclusive and do not appear here. Cut-off read from the data, not from the text of the source: active = normalized growth mostly below about 0.91 (no sharp cut-off); inconclusive = no clear call, values can overlap the other calls; inactive = mostly above about 0.92. The list shows a part of the results.

Test: chemical genetic growth profiling, strain panel (AID 1159580);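 note: tested at 20 µM; growth read once vehicle control cultures reached saturation at 30 °C; 1 = growth at the plate median or of vehicle wells; lower values mean less growth of the strain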
Details: S. cerevisiae deletion strains, growth OD

Measured: normalized growth

OC1(c2ccc(Cl)c(C(F)(F)F)c2)CCN(CCCC(c2ccc(F)cc2)c2ccc(F)cc2)CC1
inactive: locus YHR030C, strain SLT2, hits give low values 0.952 | locus YHR079C, strain IRE1, hits give low values 0.965 | locus YJL095W, strain BCK1, hits give low values 0.972 | locus YJR066W, strain TOR1, hits give low values 0.931 | locus YLR113W, strain HOG1, hits give low values 0.946 | locus YNL183C, strain NPR1, hits give low values 0.935 | locus YOR231W, strain MKK1, hits give low values 0.981 | locus YPL256C, strain CLN2, hits give low values 0.936
active: locus YAL021C, strain ccr4, hits give low values 0.0667 | locus YAL026C, strain drs2, hits give low values 0.0627 | locus YAL030W, strain snc1, hits give low values 0.0597 | locus YBL061C, strain skt5, hits give low values 0.0677 | locus YBR009C, strain hhf1, hits give low values 0.0608 | locus YBR023C, strain chs3, hits give low values 0.0682 | locus YBR171W, strain sec66, hits give low values 0.0917 | locus YBR231C, strain swc5, hits give low values 0.0658 | locus YBR279W, strain paf1, hits give low values 0.218 | locus YCL011C, strain gbp2, hits give low values 0.0588 | locus YCL016C, strain dcc1, hits give low values 0.0739 | locus YCL061C, strain MRC1, hits give low values 0.394 | locus YCL069W, strain vba3, hits give low values 0.101 | locus YCR088W, strain abp1, hits give low values 0.0838 | locus YDL005C, strain med2, hits give low values 0.0778 | locus YDL040C, strain nat1, hits give low values 0.109 | locus YDR001C, strain nth1, hits give low values 0.0892 | locus YDR069C, strain doa4, hits give low values 0.0704 | locus YDR137W, strain rgp1, hits give low values 0.111 | locus YDR159W, strain sac3, hits give low values 0.0866 | locus YDR195W, strain ref2 0.0989 | locus YDR297W, strain sur2, hits give low values 0.0586 | locus YDR334W, strain swr1, hits give low values 0.0861 | locus YDR335W, strain msn5, hits give low values 0.0657 | locus YDR392W, strain spt3, hits give low values 0.0888 | locus YEL003W, strain gim4, hits give low values 0.0558 | locus YEL037C, strain rad23, hits give low values 0.0879 | locus YEL061C, strain CIN8 (second series), hits give low values 0.0952 | locus YER015W, strain faa2, hits give low values 0.0667 | locus YER016W, strain bim1, hits give low values 0.0765 | locus YER111C, strain swi4, hits give low values 0.14 | locus YER155C, strain BEM2 (second series), hits give low values 0.468 | locus YFR010W, strain ubp6, hits give low values 0.0981 | locus YGL167C, strain pmr1, hits give low values 0.0793 | locus YGL173C, strain kem1, hits give low values 0.0739 | locus YGL227W, strain vid30, hits give low values 0.188 | locus YGL240W, strain doc1, hits give low values 0.317 | locus YGL253W, strain hxk2, hits give low values 0.0755 | locus YHR013C, strain ard1, hits give low values 0.148 | locus YHR027C, strain rpn1, hits give low values 0.067 | locus YHR142W, strain chs7, hits give low values 0.0949 | locus YJL092W, strain hpr5, hits give low values 0.105 | locus YJL095W, strain BCK1 (second series), hits give low values 0.0578 | locus YJL115W, strain asf1, hits give low values 0.485 | locus YJL129C, strain trk1, hits give low values 0.0811 | locus YJL154C, strain vps35, hits give low values 0.0686 | locus YJL164C, strain tpk1, hits give low values 0.0638 | locus YJL166W, strain qcr8, hits give low values 0.0607 | locus YKL160W, strain elf1, hits give low values 0.348 | locus YKR026C, strain gcn3, hits give low values 0.132 | locus YKR091W, strain srl3, hits give low values 0.0942 | locus YLL001W, strain dnm1, hits give low values 0.0836 | locus YLL026W, hits give low values 0.0586 | locus YLL041C, strain sdh2, hits give low values 0.0615 | locus YLR027C, strain aat2, hits give low values 0.0571 | locus YLR221C, strain rsa3, hits give low values 0.061 | locus YLR258W, strain gsy2, hits give low values 0.0676 | locus YLR262C, strain YPT6 (second series), hits give low values 0.0931 | locus YLR320W, strain mms22, hits give low values 0.141 | locus YLR342W, strain FKS1, hits give low values 0.0657 | locus YLR357W, strain rsc2, hits give low values 0.321 | locus YLR370C, strain arc18, hits give low values 0.0708 | locus YLR384C, strain iki3, hits give low values 0.127 | locus YML120C, strain ndi1, hits give low values 0.057 | locus YMR058W, strain fet3, hits give low values 0.0807 | locus YMR125W, strain sto1, hits give low values 0.164 | locus YMR129W, hits give low values 0.0603 | locus YMR205C, strain PFK2, hits give low values 0.0884 | locus YMR231W, strain pep5, hits give low values 0.0664 | locus YNL071W, strain lat1, hits give low values 0.0627 | locus YNL209W, strain ssb2, hits give low values 0.0684 | locus YNL248C, strain rpa49, hits give low values 0.196 | locus YNL322C, strain KRE1 (second series), hits give low values 0.479 | locus YNR049C, strain mso1, hits give low values 0.12 | locus YOR001W, strain rrp6, hits give low values 0.0677 | locus YOR070C, strain gyp1, hits give low values 0.0739 | locus YOR080W, strain dia2, hits give low values 0.196 | locus YOR083W, strain WHI5, hits give low values 0.0883 | locus YOR106W, strain vam3, hits give low values 0.0691 | locus YOR265W, strain rbl2, hits give low values 0.0702 | locus YOR270C, strain vph1, hits give low values 0.127 | locus YOR290C, strain snf2, hits give low values 0.104 | locus YPL051W, strain arl3, hits give low values 0.0821 | locus YPL078C, strain atp4, hits give low values 0.216 | locus YPL106C, strain sse1, hits give low values 0.0967 | locus YPL240C, strain hsp82, hits give low values 0.0596

CCNC(=O)N1CCN(CCCC(c2ccc(F)cc2)c2ccc(F)cc2)CC1
inactive: locus YAL040C, strain CLN3, hits give low values 0.994 | locus YCL061C, strain MRC1 (second series), hits give low values 0.99 | locus YDR150W, strain NUM1, hits give low values 0.982 | locus YDR363W, strain ESC2, hits give low values 1.04 | locus YER002W, strain NOP16, hits give low values 1 | locus YJR075W, strain HOC1, hits give low values 0.988 | locus YMR263W, strain SAP30, hits give low values 0.988 | locus YNL175C, strain NOP13, hits give low values 1.03 | locus YNL197C, strain WHI3, hits give low values 1.02 | locus YNL224C, strain SQS1, hits give low values 1.04 | locus YNL322C, strain KRE1, hits give low values 0.974 | locus YOR083W, strain WHI5 (second series), hits give low values 1 | locus YPL055C, strain LGE1, hits give low values 0.916
